In PubChem BioAssay (NCATS):
Results filed as inconclusive are left out. The source made the active and inactive calls. The call rests on the fitted dose curve; in most records, active means well fitted inhibition curve with a large enough effect; inconclusive means small, poorly fitted or top-dose-only effect; inactive means flat fitted curve, though single readings scatter.

Experiments:
Experiment in all cases: qHTS profiling for inhibitors of Plasmodium falciparum proliferation (AID 504749); further: nearly all actives have a fitted effect of over 60% in size
Settings in all cases: P. falciparum in erythrocytes, SYBR Green DNA, 72 h; series mostly up to 28.7 µM
[1] = system: AS120
Outline: (§1)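 SYBR Green fluorescence of parasite DNA, read after lysis and overnight dark incubation, measured growth over 72 h in erythrocyte culture at 0.3% parasitemia and 2.5% hematocrit. Data normalised to DMSO and 0.29 uM artemisinin, with plate-drift correction.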

[2] = system: ATS189
Outline: as §1

[3] = system: CP211
Outline: as §1

[4] = system: CP215
Outline: as §1

[5] = system: CP247
Outline: as §1

[6] = system: CP262
Outline: as §1

[7] = system: CP266
Outline: as §1

[8] = system: CP268
Outline: as §1

[9] = system: CP269
Outline: as §1

[10] = system: CP297
Outline: as §1

[11] = system: CP315
Outline: as §1

[12] = system: CP325
Outline: as §1

[13] = system: CP329
Outline: as §1

[14] = system: CP335
Outline: as §1

[15] = system: DIV14
Outline: as §1

[16] = system: DIV17
Outline: as §1

[17] = system: GB4
Outline: as §1

[18] = system: PC26
Outline: as §1

[19] = system: PC49
Outline: as §1

[20] = system: TAB113
Outline: as §1

Measured: Potency

CC(=O)OC1CC2CCC1(C)C2(C)C (stereo not given)
inactive: all assays above
